Measured values reported in PubChem BioAssay (EPA / NIEHS).
Values joined by “and” are separate entries in the source; they are usually repeats but may differ in a detail not shown here. Equal values may be shown once. Results filed as inconclusive are left out. Active and inactive are the calls of the source. The calls were made as follows, unless noted: active = hit-call score of the fitted dose curve at least 0.9, where 1 is the maximum; inactive = score below 0.9.

Key:
[1] = target: Myc proto-oncogene protein (Homo sapiens) (UniProt P01106); experiment: ATG_Myc_CIS: Attagene CIS-FACTORIAL HepG2 Assay for human Myelocytomatosis (Myc) Proto-Oncogene Transcription Factor (AID 2282990); settings: HepG2, Attagene cis-reporter transcription factor activity; actives raise or lower the signal
How it was run: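 Multiplexed cis-reporter transcription in HepG2 cells after 24 h chemical treatment. Reporter mRNA measured by RT-PCR and capillary electrophoresis fluorescence; activity fitted bidirectionally against DMSO control.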

[2] = ATG_NF_kB_CIS: Attagene CIS-FACTORIAL HepG2 Assay for human Nuclear Factor Kappa B (NF-kB) (AID 2282991); settings: HepG2 Attagene cis-factorial NF-kB reporter mRNA; actives raise or lower the signal
How it was run: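 Endogenous transcription factor activity in HepG2 was captured via cis-regulated reporter constructs; after 24 h dosing, reporter mRNA was reverse-transcribed, amplified, fluorescently labelled and sized by capillary electrophoresis, with activity fitted bidirectionally relative to DMSO.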

[3] = target: Cellular tumor antigen p53 (Homo sapiens) (UniProt P04637); experiment: ATG_p53_CIS: Attagene CIS-FACTORIAL HepG2 Assay for human p53 Transcription Factor (AID 2282994); settings: HepG2 p53 cis-element reporter, Attagene mRNA; actives raise or lower the signal
How it was run: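 Endogenous p53 activity read in transiently transfected HepG2 from a cis-element-driven reporter transcript after 24 h exposure. RNA reverse-transcribed, PCR-amplified, fluorescently labelled and sized by capillary electrophoresis; gain or loss fitted against DMSO baseline.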

[4] = BSK_3C_uPAR: BioMAP Diversity Plus: 3C Assay for Urokinase-type plasminogen activator receptor (uPAR) Biomarker Activity (AID 2282998); settings: BioMAP 3C HUVEC, uPAR biomarker ELISA; actives raise or lower the signal
How it was run: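 Cell-surface uPAR on HUVEC (3C system) read by ELISA at 24 h post-treatment, with DMSO as baseline and fitting in both directions. Parallel cultures stained with SRB to flag overt cytotoxicity.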

[5] = BSK_3C_VCAM1: BioMAP Diversity Plus: 3C Assay for Vascular cell adhesion molecule 1 (VCAM1) Biomarker Activity (AID 2282999); settings: BioMAP 3C HUVEC, VCAM1 ELISA, cytokine-stimulated; actives raise or lower the signal
How it was run: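 Vascular primary endothelium (human umbilical vein) was exposed to chemicals and assayed 24 h later. VCAM-1 levels came from ELISA, with DMSO serving as baseline for bidirectional fitting.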

[6] = BSK_4H_Eotaxin3: BioMAP Diversity Plus: 4H Assay for Eotaxin 3 Biomarker Activity (AID 2283000); settings: primary human endothelial cells (HUVEC); actives raise or lower the signal
How it was run: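 Eotaxin-3 (CCL26) levels were measured by ELISA in HUVEC primary cultures 24 h post-dosing. Gain or loss of signal was fitted in both directions, with DMSO serving as baseline and negative control.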

[7] = target: human Peroxisome Proliferator-activated Receptor alpha (PPARa), PPARA (gene 5465) (UniProt Q07869); experiment: ATG_PPARa_TRANS: Attagene TRANS-FACTORIAL HepG2 Assay for human Peroxisome Proliferator-activated Receptor alpha (PPARa) (AID 2283001; active = hit-call score of the fitted dose curve at least 0.9, where 1 is the maximum)
How it was run: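 Exposure: 24 h, transiently transfected HepG2 cells. Endpoint: GAL4-UAS reporter mRNA, RT-PCR with capillary electrophoresis fluorescence. Baseline: DMSO; increases fitted.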

[8] = target: human Peroxisome Proliferator-activated Receptor delta (PPARd), PPARD (gene 5467) (UniProt Q03181); experiment: ATG_PPARd_TRANS: Attagene TRANS-FACTORIAL HepG2 Assay for human Peroxisome Proliferator-activated Receptor delta (PPARd) (AID 2283002; active = hit-call score of the fitted dose curve at least 0.9, where 1 is the maximum)
How it was run: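 Multiplexed trans-activation format: HepG2 liver cells expressing exogenous NR-Gal4 chimeras and GAL4-UAS reporters were exposed for 24 h. Reporter mRNA was detected by RT-PCR with capillary electrophoresis fluorescence; activity fitted as gain of signal relative to DMSO.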

[9] = read-out: Intercellular Adhesion Molecule 1 (ICAM1), ICAM1 (gene 3383); experiment: BSK_3C_ICAM1: BioMAP Diversity Plus: 3C Assay for Intercellular Adhesion Molecule 1 (ICAM1) Biomarker Activity (AID 2283003); settings: primary human endothelial cells (HUVEC); actives raise or lower the signal
How it was run: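 ELISA read-out of ICAM-1; HUVEC (primary human), 3C system, 24 h post-dosing; bidirectional fit vs DMSO baseline.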

[10] = target: human Retinoic Acid Receptor beta (RARb), RARB (gene 5915) (UniProt P10826); experiment: ATG_RARb_TRANS: Attagene TRANS-FACTORIAL HepG2 Assay for human Retinoic Acid Receptor beta (AID 2283004; active = hit-call score of the fitted dose curve at least 0.9, where 1 is the maximum)
How it was run: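 HepG2 cells were transiently transfected with GAL4-UAS reporter units that report activity of exogenous chimeric NR-Gal4 proteins, then exposed to compound for 24 h. Reporter mRNA was quantified by RT-PCR with capillary electrophoresis fluorescence, as gain of signal over DMSO.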

[11] = BSK_3C_Proliferation: Cell Proliferation Assessment in the BioMAP Diversity Plus: 3C Assay (AID 2283006); settings: primary human endothelial cells (HUVEC);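 also: potency may reflect either rise or fall in cell number versus DMSO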
How it was run: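 HUVEC, sub-confluent; 48 h chemical exposure; 10% TCA fix, 0.1% SRB stain, A560 total protein. Gain or loss of signal fitted both directions vs DMSO control.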

[12] = target: Nuclear receptor subfamily 1 group I member 2 (Homo sapiens) (UniProt O75469); experiment: ATG_PXR_TRANS: Attagene TRANS-FACTORIAL HepG2 Assay for human Pregnane X Receptor (PXR) (AID 2283008; active = hit-call score of the fitted dose curve at least 0.9, where 1 is the maximum)
How it was run: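 Transactivation by exogenous PXR–GAL4 fusion measured as reporter transcript induction after 24 h compound treatment of transfected human HepG2 cells. Read-out via RT-PCR and capillary electrophoresis of labelled fragments, fitted upward relative to DMSO.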

[13] = target: human RAR-related Orphan Receptor beta (RORb), RORB (gene 6096) (UniProt Q92753); experiment: ATG_RORb_TRANS: Attagene TRANS-FACTORIAL HepG2 Assay for human RAR-related Orphan Receptor beta (RORb) (AID 2283010; active = hit-call score of the fitted dose curve at least 0.9, where 1 is the maximum)
How it was run: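 HepG2, transient MRTU transfection (GAL4-UAS reporters, exogenous NR-Gal4 chimeras); 24 h compound exposure; total RNA → RT-PCR → 6-FAM primer extension → HpaI digest → CE fluorescence. Positive direction vs DMSO baseline.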

[14] = target: human RAR-related Orphan Receptor gamma (RORg), RORC (gene 6097) (UniProt P51449); experiment: ATG_RORg_TRANS: Attagene TRANS-FACTORIAL HepG2 Assay for human RAR-related Orphan Receptor gamma (RORg) (AID 2283011; active = hit-call score of the fitted dose curve at least 0.9, where 1 is the maximum)
How it was run: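 HepG2 cells transiently transfected with GAL4-UAS reporter units and chimeric RORg-Gal4 construct; after 24 h chemical exposure, reporter mRNA measured by RT-PCR with fluorescent capillary electrophoresis, gain of signal fitted against DMSO.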

[15] = ATG_Oct_MLP_CIS: Attagene CIS-FACTORIAL HepG2 Assay for human Octamer-Binding Transcription Factor (Oct) (AID 2282993); settings: HepG2 Attagene cis-factorial Oct reporter, mRNA; actives raise or lower the signal
How it was run: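 Readout is reporter transcript level from RT-PCR with fluorescent primer extension and capillary electrophoresis, fitted in both directions against DMSO. Transfected HepG2 reporter units report endogenous factor activity after 24 h dosing.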

[16] = target: human Retinoic Acid Receptor gamma (RARg), RARG (gene 5916) (UniProt P13631); experiment: ATG_RARg_TRANS: Attagene TRANS-FACTORIAL HepG2 Assay for human Retinoic Acid Receptor gamma (RARg) (AID 2283009; active = hit-call score of the fitted dose curve at least 0.9, where 1 is the maximum)
How it was run: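 Readout: reporter transcript levels via RT-PCR, 6-FAM primer-extension labelling, HpaI digestion and capillary electrophoresis. Cells: HepG2 carrying transfected RARg-GAL4 chimera plus UAS reporter set. Dosing 24 h; DMSO negative control.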

[17] = target: Peroxisome proliferator-activated receptor gamma (Homo sapiens) (UniProt P37231); experiment: ATG_PPARg_TRANS: Attagene TRANS-FACTORIAL HepG2 Assay for human Peroxisome Proliferator-activated Receptor-gamma (PPARg) (AID 2283007; active = hit-call score of the fitted dose curve at least 0.9, where 1 is the maximum)
How it was run: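 A TRANS-format multiplexed reporter assay measures activity of an exogenous chimeric NR-Gal4 protein in HepG2 cells. After 24 h of chemical exposure, reporter transcripts are amplified, fluorescently labelled and sized by capillary electrophoresis, with gain of signal scored against DMSO.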

[18] = ATG_NRF2_ARE_CIS: Attagene CIS-FACTORIAL HepG2 Assay for human Nuclear Factor Erythroid 2 Related Factor 2 (NFR2) response to Antioxidant Response Elements (ARE) (AID 2282992); settings: HepG2 Attagene ARE/NRF2 reporter, transcription factor activity; actives raise or lower the signal
How it was run: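 Endogenous transcription factor activity read out as reporter transcript levels (RT-PCR plus capillary electrophoresis, fluorescence) in transiently transfected HepG2 cells. Measured at 24 h after dosing; gain or loss of signal fitted versus DMSO.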

[19] = target: Retinoic acid receptor alpha (Homo sapiens) (UniProt P10276); experiment: ATG_RARa_TRANS: Attagene TRANS-FACTORIAL HepG2 Assay for human Retinoic Acid Receptor alpha (RARa) (AID 2283005; active = hit-call score of the fitted dose curve at least 0.9, where 1 is the maximum)
How it was run: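 HepG2 cells transiently transfected with multiple reporter units expressing chimeric RARα-GAL4 fusion, with GAL4-UAS-driven reporters. After 24 h compound exposure, reporter mRNA induction quantified by RT-PCR and capillary electrophoresis with fluorescent labeling; gain-of-signal fitted relative to DMSO control.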

Measured: AC50

human Peroxisome Proliferator-activated Receptor alpha (PPARa), PPARA (gene 5465), sequence (Q07869 whole entry, looked up, the tested form may be a part): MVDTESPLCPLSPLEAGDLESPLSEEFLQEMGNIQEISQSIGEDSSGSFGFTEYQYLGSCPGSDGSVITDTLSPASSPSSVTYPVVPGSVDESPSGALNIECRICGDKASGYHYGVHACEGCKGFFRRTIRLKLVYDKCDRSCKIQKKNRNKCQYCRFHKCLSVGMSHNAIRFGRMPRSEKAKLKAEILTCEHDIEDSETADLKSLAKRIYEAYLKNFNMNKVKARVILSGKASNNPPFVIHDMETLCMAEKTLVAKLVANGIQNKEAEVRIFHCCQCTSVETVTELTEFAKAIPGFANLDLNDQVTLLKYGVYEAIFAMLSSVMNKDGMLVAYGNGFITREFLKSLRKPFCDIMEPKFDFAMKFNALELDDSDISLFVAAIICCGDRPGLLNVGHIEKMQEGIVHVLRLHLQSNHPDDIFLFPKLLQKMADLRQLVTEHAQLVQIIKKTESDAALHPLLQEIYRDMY
Nuclear receptor subfamily 1 group I member 2 (Homo sapiens), sequence (O75469 whole entry, looked up, the tested form may be a part): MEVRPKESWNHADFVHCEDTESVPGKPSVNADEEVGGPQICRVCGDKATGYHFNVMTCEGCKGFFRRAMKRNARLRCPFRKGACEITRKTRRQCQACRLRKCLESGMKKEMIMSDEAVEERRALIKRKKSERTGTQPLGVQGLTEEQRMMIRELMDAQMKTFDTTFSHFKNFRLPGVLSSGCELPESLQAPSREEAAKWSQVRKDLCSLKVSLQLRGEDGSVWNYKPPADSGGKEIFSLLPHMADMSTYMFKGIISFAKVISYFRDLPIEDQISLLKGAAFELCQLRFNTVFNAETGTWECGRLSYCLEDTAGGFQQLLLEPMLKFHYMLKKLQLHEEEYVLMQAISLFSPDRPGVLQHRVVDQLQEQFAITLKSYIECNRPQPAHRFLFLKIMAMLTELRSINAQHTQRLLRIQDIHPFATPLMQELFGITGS
Cellular tumor antigen p53 (Homo sapiens), sequence (P04637 whole entry, looked up): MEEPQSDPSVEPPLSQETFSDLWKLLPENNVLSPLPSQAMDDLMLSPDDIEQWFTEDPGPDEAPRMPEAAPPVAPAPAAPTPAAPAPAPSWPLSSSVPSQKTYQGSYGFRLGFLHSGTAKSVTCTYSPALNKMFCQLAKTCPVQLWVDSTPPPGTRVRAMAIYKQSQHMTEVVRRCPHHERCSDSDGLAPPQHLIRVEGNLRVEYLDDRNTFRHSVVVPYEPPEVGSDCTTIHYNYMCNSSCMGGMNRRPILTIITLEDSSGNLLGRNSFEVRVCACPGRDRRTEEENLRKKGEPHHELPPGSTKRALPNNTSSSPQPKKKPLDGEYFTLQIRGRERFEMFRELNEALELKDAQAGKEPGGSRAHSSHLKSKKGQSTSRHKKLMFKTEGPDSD
Myc proto-oncogene protein (Homo sapiens), sequence (P01106 whole entry, looked up): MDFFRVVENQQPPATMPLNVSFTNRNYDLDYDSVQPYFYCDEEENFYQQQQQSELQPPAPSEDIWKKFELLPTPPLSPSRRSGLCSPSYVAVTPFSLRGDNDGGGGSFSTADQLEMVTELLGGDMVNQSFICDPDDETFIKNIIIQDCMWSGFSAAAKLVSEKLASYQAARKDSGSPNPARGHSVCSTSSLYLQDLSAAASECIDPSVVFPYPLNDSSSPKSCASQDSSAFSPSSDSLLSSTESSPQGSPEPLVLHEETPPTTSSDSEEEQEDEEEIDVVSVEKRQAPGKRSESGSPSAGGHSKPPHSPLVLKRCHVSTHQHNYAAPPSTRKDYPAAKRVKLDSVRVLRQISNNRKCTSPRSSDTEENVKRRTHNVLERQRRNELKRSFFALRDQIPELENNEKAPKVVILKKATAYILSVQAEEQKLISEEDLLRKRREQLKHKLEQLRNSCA
human RAR-related Orphan Receptor beta (RORb), RORB (gene 6096), sequence (Q92753 whole entry, looked up, the tested form may be a part): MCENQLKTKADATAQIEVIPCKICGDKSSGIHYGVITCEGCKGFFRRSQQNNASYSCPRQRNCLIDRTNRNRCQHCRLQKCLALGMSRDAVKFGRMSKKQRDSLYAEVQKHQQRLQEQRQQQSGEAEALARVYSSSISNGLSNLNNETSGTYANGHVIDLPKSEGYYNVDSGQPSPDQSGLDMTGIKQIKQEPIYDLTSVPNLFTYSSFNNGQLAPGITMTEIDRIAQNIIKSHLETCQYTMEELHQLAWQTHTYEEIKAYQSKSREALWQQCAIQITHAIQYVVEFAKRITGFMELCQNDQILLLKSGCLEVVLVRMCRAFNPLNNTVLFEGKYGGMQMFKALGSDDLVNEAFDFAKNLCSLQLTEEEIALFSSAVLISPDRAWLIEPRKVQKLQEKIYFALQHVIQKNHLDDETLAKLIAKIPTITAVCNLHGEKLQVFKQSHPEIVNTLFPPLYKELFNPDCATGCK
human Peroxisome Proliferator-activated Receptor delta (PPARd), PPARD (gene 5467), sequence (Q03181 whole entry, looked up, the tested form may be a part): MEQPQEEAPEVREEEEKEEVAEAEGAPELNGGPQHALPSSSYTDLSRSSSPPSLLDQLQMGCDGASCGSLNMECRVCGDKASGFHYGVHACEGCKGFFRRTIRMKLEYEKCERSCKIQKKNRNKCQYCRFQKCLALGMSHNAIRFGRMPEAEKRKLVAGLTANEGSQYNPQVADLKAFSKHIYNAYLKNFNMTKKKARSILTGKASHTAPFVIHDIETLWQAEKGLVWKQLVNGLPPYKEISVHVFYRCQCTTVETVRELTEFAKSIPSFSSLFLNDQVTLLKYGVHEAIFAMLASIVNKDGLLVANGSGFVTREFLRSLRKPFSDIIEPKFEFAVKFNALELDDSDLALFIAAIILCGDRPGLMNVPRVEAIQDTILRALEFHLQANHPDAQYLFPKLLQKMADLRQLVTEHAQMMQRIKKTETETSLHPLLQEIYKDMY
Peroxisome proliferator-activated receptor gamma (Homo sapiens), sequence (P37231 whole entry, looked up, the tested form may be a part): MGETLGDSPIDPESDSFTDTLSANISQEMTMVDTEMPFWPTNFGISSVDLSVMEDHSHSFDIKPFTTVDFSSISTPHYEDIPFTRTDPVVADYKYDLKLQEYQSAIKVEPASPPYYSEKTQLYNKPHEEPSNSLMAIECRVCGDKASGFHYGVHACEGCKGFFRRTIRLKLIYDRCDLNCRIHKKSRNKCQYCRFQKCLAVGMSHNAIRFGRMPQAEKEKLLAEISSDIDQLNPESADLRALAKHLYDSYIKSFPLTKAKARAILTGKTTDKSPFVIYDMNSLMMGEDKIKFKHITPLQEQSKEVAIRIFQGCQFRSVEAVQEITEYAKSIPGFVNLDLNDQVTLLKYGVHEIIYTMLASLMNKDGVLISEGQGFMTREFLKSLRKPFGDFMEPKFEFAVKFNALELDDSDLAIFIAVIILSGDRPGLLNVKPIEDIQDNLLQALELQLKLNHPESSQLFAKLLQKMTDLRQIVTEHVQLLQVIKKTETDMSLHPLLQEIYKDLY
human RAR-related Orphan Receptor gamma (RORg), RORC (gene 6097), sequence (P51449 whole entry, looked up, the tested form may be a part): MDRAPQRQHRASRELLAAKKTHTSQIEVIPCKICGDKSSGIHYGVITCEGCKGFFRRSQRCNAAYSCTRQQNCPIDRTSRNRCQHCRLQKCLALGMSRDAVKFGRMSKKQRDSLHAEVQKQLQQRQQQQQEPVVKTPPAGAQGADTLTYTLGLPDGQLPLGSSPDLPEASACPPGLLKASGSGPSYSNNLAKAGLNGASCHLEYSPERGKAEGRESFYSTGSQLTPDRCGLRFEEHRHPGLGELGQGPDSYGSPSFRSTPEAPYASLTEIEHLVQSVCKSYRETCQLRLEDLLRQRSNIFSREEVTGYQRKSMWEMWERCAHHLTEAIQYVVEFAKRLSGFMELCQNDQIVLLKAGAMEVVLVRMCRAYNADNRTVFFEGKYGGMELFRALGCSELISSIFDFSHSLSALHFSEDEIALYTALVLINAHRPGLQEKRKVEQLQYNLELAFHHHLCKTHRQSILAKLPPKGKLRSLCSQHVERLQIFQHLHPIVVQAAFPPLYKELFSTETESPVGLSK
human Retinoic Acid Receptor gamma (RARg), RARG (gene 5916), sequence (P13631 whole entry, looked up, the tested form may be a part): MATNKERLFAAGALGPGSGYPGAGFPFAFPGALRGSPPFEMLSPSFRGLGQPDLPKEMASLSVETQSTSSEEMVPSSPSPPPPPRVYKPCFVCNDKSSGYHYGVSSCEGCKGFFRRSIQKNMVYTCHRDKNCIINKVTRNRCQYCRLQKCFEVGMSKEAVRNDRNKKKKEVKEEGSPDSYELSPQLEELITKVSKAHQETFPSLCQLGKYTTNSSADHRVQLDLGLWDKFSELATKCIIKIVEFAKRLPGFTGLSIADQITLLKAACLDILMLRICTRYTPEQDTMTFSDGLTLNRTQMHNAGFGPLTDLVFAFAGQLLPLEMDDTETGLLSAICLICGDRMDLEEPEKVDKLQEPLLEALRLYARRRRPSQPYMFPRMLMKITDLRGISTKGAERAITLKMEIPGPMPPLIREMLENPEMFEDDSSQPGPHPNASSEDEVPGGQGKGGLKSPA
human Retinoic Acid Receptor beta (RARb), RARB (gene 5915), sequence (P10826 whole entry, looked up, the tested form may be a part): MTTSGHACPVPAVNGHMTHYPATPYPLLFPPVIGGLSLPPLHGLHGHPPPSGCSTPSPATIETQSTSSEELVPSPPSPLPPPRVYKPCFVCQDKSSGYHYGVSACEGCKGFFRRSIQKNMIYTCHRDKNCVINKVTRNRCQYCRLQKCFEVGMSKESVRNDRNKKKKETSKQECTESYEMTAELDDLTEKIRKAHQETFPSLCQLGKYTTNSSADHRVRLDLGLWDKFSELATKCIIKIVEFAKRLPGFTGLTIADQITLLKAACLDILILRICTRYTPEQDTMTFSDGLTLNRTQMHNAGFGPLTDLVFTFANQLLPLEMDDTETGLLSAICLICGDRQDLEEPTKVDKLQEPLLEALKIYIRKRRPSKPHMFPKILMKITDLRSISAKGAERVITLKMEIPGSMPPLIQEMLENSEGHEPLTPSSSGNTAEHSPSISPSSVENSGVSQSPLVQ

OCC(F)(F)C(F)(F)C(F)(F)C(F)(F)C(F)(F)C(F)(F)C(F)(F)C(F)(F)C(F)(F)C(F)(F)C(F)(F)F
active: [11] 141 nM and 224 nM
not listed: [15] | [16] | [17] | [18] | [19]
inactive: all other assays above

FCOC(C(F)(F)F)C(F)(F)F
inactive: [1] | [2] | [15] | [7] | [8] | [16] | [13]

C/C=C/C(=O)C1=C(C)CCCC1(C)C
active: [15] 27.1 µM | [3] 164 µM | [17] 64.7 µM | [12] 19.8 µM
inactive: [1] | [2] | [14]

NCCN
inactive: [1] | [18] | [3] | [8] | [10] | [19] | [17] | [14]

C=CC(C)(CCC=C(C)C)OC(C)=O (stereo unspecified)
active: [4] 31.5 µM | [6] 34.2 µM | [11] 34.2 µM | [12] 29.5 µM
not listed: [8] | [10] | [15] | [16] | [18] | [19]
inactive: all other assays above

CCCCCC(C)OC(=O)COc1ccc(Cl)c2cccnc12 (stereo unspecified)
inactive: [1] | [15] | [3] | [7] | [8] | [12] | [16]
